Experimental data published in PubChem BioAssay (NCATS).
Calls of active or inactive are those of the source. The call rests on the fitted dose curve. Peptide text beside a SMILES is read from it.

Experiment: qHTS drug screen for cell cycle checkpoint inhibitors in PARPi-resistant BRCA-mutant ovarian cancer cell lines. (AID 1963452)
Settings: PEO1/OlaR viability, CellTiter-Glo luminescence, 96 h; for Z-AUC: stronger effect = lower value
Summary of the method: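 PEO1, PEO4 and PEO1/OlaR ovarian cancer cells, 600 per well, exposed 96 h at 37C to a dilution series. Viability read by CellTiter-Glo luminescence, normalized to DMSO and empty wells; activity summarized as Z-AUC.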

[1] = measured here: PEO1 parental Z-AUC
Potency means the concentration at half of the fitted maximal effect.

SMILES	Z-AUC	Z-AUC [1]	Z-AUC (measured here: PEO4 Z-AUC)	Potency
O=C(O)c1cccc(-c2noc(-c3ccccc3F)n2)c1	0.225 (inactive)	0.852	1.3	
Cc1cc2cc3c(C)cc(=O)oc3c(C)c2o1	0.166 (inactive)	0.892	0.841	
COc1ccc(C2(C#N)CCC(C(=O)O)CC2)cc1OC1CCCC1 (configuration not stated)	0.982 (inactive)	1.47	0.858	
CCOC(=O)C1=C[C@@H](OC(CC)CC)[C@H](NC(C)=O)[C@@H](N)C1	0.109 (inactive)	0.666	0.833	
CCN(CC)C(=S)SSC(=S)N(CC)CC	0.318 (inactive)	0.214	0.454	
Cc1cccc(CN2CCN(C(c3ccccc3)c3ccc(Cl)cc3)CC2)c1 (configuration not stated)	-1.46 (inactive)	-0.604	-1	
O=C(c1ccccc1)c1ccc2n1CCC2C(=O)O (configuration not stated)	1.02 (inactive)	0.719	0.897	
CCC1=C(C)CN(C(=O)NCCc2ccc(S(=O)(=O)NC(=O)NC3CCC(C)CC3)cc2)C1=O (configuration not stated)	-0.196 (inactive)	0.246	0.144	
CCN(CC)CCOc1ccc(Nc2ncc3cc(-c4c(Cl)cccc4Cl)c(=O)n(C)c3n2)cc1		-1.55	-1.25	155 nM (active)
CCCc1cc(=O)[nH]c(=S)[nH]1	-0.283 (inactive)	-0.244	0.119	
O=C1c2c(O)cc(O)cc2OC(c2ccc(O)c(O)c2)C1O (configuration not stated)	-0.835 (inactive)	-0.249	-0.326	
O=c1c(O)c(-c2cc(O)c(O)c(O)c2)oc2cc(O)cc(O)c12	1.5 (inactive)	1.23	1.17	
CCCCc1ccc2nc(NC(=O)OC)[nH]c2c1		-1.68	-1.66	38.9 nM (active)
CC1=C(C)C(=O)C(C(CCCCCC(=O)O)c2ccccc2)=C(C)C1=O (configuration not stated)	0.121 (inactive)	0.192	0.237	
COC(=O)[C@H](Cc1ccccc1)NC(=O)[C@@H](N)CC(=O)O (H-Asp-Phe-OMe)	0.187 (inactive)	0.0667	0.437	
CC(=O)Nc1ccc(O)cc1	0.911 (inactive)	0.308	0.415	
CN(C)C(=O)[C@H](O)[C@H](Cc1ccccc1)NC(=O)c1cc2cc(Cl)ccc2[nH]1	-0.181 (inactive)	0.139	-0.0271	
Clc1ccc2c(N3CCN(CCCN4CCN(c5ccnc6cc(Cl)ccc56)CC4)CC3)ccnc2c1	0.751 (inactive)	0.492	0.795	
Cc1c(OCC(F)(F)F)ccnc1CS(=O)c1nc2ccccc2[nH]1 (configuration not stated)	1.49 (inactive)	0.689	0.798	
